Measles CPE: protection of cells from measles virus. Measles virus-infected cells, CPE protection, absorbance. protection (pct of control), % at 4 µM. 140,000 compounds, 1.5% hits; in the data active = protection mostly above about 24%, no sharp cut-off; inactive = mostly below about 26%
CYP2C9 inh: inhibitors of human CYP2C9; CYP2C9 Supersomes, luciferin-H conversion, luminescence; inhibition, % at 5 µM; 96,000 compounds, 20% hits; AID 777;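 active = blocking of liver enzyme CYP2C9 beyond about 50% at 5 µM, limit read from the data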
Target sequence (P11712 whole entry, looked up): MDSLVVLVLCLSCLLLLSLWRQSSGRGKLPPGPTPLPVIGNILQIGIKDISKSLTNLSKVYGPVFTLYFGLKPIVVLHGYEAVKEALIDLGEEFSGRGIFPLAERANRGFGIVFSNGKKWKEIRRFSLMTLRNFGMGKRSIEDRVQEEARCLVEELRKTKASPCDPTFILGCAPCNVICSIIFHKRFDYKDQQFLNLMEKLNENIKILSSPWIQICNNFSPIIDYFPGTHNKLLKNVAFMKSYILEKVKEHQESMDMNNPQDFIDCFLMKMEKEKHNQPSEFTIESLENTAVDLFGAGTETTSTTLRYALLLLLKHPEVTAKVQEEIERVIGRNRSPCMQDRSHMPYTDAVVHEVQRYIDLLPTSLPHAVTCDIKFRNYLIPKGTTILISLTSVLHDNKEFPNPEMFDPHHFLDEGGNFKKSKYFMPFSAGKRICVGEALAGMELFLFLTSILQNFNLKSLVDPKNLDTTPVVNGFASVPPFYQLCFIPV
CYP2C19 inhib: inhibitors of human CYP2C19 | inhibition, % at 5 µM | P33261 | CYP2C19 Supersomes, luciferin-H EGE luminescence, 30 min | 96,000 compounds, 21% hits;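 active = CYP2C19 inhibition above a set limit at 5 µM in the primary screen, cut at about 50% in these data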
CYP2C19 activ: cytochrome P450 2C19 (human) activation; P33261; recombinant CYP2C19, luciferin-H EGE luminescence; stronger effect = higher value; 0 = fully inhibited enzyme, 1 = untreated enzyme; activation factor at 5 µM; 96,000 tested, under 10 active;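 active = activation factor of at least 2 at 5 µM in the primary screen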
CYP2C9 activ: CYP2C9 (human) activation; activation factor at 5 µM; recombinant CYP2C9, luciferin-H conversion, luminescence; stronger effect = higher value; factor 1 = untreated enzyme, 0 = blocked; 96,000 compounds, 1.4% hits;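 active = activation factor of 2 or more for CYP2C9 at a 5 µM dose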
Numbers stand for hits; . = inactive; / = no result given. This is a sample that favours compounds with a hit; in the whole collection about 22% have one here.

SMILES	Measles CPE	CYP2C9 inh	CYP2C19 inhib	CYP2C19 activ	CYP2C9 activ
Cc1csc(NC(=O)CSc2nnc3c4ccccc4nc(C(C)(C)C)n23)n1	.	.	.	.	.
O=C1C=CC(=O)N1c1ccc(OC(F)F)cc1	.	/	/	/	/
CCn1c(C)c(C(C)=O)c(N2CCN(c3ccc(F)cc3)CC2)nc1=S	.	.	.	.	.
Cc1ccc(Oc2ccc(Cl)cc2NC(=O)c2cnccn2)cc1	.	56	.	.	.
Cc1[nH]c2ccccc2c1C(=O)COC(=O)C1CC(=O)N(Cc2ccco2)C1 (configuration not stated)	.	.	56.3	.	.
Cc1ccc(S(=O)(=O)N(C)Cc2nc(-c3ccncc3)no2)cc1	.	69	92	.	.
COc1ccc(/C=C2\CCCC3C2=NN(C(=O)COC(=O)CNC(=O)c2ccccc2)C3c2ccc(OC)cc2)cc1 (configuration not stated)	.	74	.	.	.
O=S(=O)(Nc1cc(Cl)ccn1)c1ccc(Cl)cc1	.	74.0	.	.	.
O=C(NCCc1ccccc1)C1CCCN(S(=O)(=O)c2cccs2)C1 (configuration not stated)	.	86	.	.	.
COC(=O)c1c(NC(=O)c2ccco2)sc(C(=O)N(C)C)c1C	.	/	/	/	/
CCOC(=O)C1=C(C)NC(C)=C(C(=O)OCC)C1C(=O)OCC(=O)NC(C)C	.	84.8	83.8	.	.
COc1ccccc1NC(=S)N(Cc1ccco1)Cc1cc2cccc(C)c2[nH]c1=O	.	/	/	/	/
O=C(NCCN1CCN(c2ccccc2)CC1)c1ccc(NC(=O)C2CCCO2)cc1 (configuration not stated)	.	.	52	.	.
CCn1c(C(O)c2ccc(C)cc2)nc2ccccc21 (configuration not stated)	.	.	.	.	.
CN(C)S(=O)(=O)N1CCN(CC(O)COc2ccc3cc(Br)ccc3c2)CC1 (configuration not stated)	.	58	.	.	.
CC(CCc1ccccc1)NC(=O)c1cccs1 (configuration not stated)	.	72	57	.	.
CC1Cc2ccccc2N1C(=O)CSc1nnnn1C (configuration not stated)	.	.	.	.	.
COc1ccc(OC(=O)CN2C(=O)C3C4CCC(C4)C3C2=O)cc1 (configuration not stated)	.	/	/	/	/
CCCOc1ccc(C(=O)N2CCCc3ccccc32)cc1	.	69	93	.	.
CC(=O)c1c(N2CCOCC2)[nH]c(-c2ccccc2)nc1=S	.	/	/	/	/
CC(=O)NC1(c2ccccc2)CCN(c2nc(C)cc(C)n2)CC1	.	96.6	93.3	.	.
Clc1ccc(N2CCN(c3ncnc4c3oc3ccccc34)CC2)cc1	/	.	.	.	.
N#CC(c1cccc(Cl)c1)c1ccc2c(C(F)(F)F)cc(C(F)(F)F)nc2n1 (configuration not stated)	.	78	.	.	.
CSc1nc(SCC(=O)NC(c2ccccc2)c2ccccc2)c2c3c(sc2n1)CN(C)CC3	.	57.4	.	.	.
O=C(NCc1cccnc1)C1c2ccccc2C(=O)N1C1CCCC1 (configuration not stated)	.	.	74.7	.	.
SMILES	Measles CPE	CYP2C9 inh	CYP2C19 inhib	CYP2C19 activ	CYP2C9 activ
CC1(C)CC2CC(C)(CN2C(=O)c2cc(-c3ccccc3O)on2)C1 (configuration not stated)	.	72.9	53.7	.	.
N#Cc1nc(COc2ccc(Br)cc2)oc1N1CCN(Cc2ccccc2)CC1	.	55.6	.	.	.
CCOc1ccc(NC(=O)CSc2n[nH]c(=O)n2-c2ccccc2)cc1	.	.	.	.	.
Cc1ccc(C(=O)C2=C(O)C(=O)N(CCN3CCOCC3)C2c2ccccn2)o1 (configuration not stated)	.	.	.	.	.
CC(SCC(=O)NC(C)C1CC2CCC1C2)C(=O)O (configuration not stated)	.	/	/	/	/
CC(C)c1[nH]c(=O)c(C#N)c2c1CSC(C)(C)C2	.	.	71	.	.
O=C(O)Cn1cnc2ccccc2c1=O	.	.	.	.	.
CCN(CC)C(=O)CSc1nc2ccc(NC(=O)CSc3nnc(COc4ccccc4C)n3C)cc2s1	.	.	.	.	.
CCOC(=O)CSc1nc2ccc(NC(=O)CSc3nnnn3Cc3ccccc3)cc2s1	.	/	/	/	/
CN1CCc2nc(SCCOc3ccccc3)c(C#N)cc2C1	.	.	91	.	.
CCn1cc(/C=N\NC(=O)c2ccc3c(c2)c(C)c(C)n3Cc2ccccc2)c(C)n1	.	.	73	.	.
CC(=O)OC[C@H]1O[C@@H](O/N=C/C[C@@H]2C=C[C@H](OC(C)=O)[C@@H](COC(C)=O)O2)[C@H](OC(C)=O)[C@@H](OC(C)=O)[C@@H]1OC(C)=O	.	/	/	/	/
COc1ccc(NS(=O)(=O)c2ccc(Oc3ncccn3)cc2)cc1	.	69.2	81.3	.	.
O=C(Cn1ccc2ccccc2c1=O)NCCC(=O)N1CCN(c2cccc(C(F)(F)F)c2)CC1	.	.	.	.	.

High-throughput results deposited in PubChem by several laboratories.
